Test [1] in a line: antimalarial activity against Dd2 strain (AID 2302;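 active = growth inhibition above 50% at the single 2 µM test dose, taken to imply half-maximal potency below 2 µM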;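 also: 0% = DMSO untreated growth and 100% = chloroquine plus artemisinin killed control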). The note with it: P. falciparum Dd2 in RBCs, LDH growth readout, 72 h; at 2 µM; active compounds read high.
Test [2] in a line: human hepatoma cell viability loss – ATP luminescence, cytotoxicity control for P. falciparum antimalarial project, primary screen (AID 2303;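 active = inhibition above 50%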;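 also: 0% = DMSO wells and 100% = digitonin-killed cells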). The conditions noted are these: HepG2 viability, 24-48 h, at 10 µM, active compounds read high.
Test [3] concerns the target L-lactate dehydrogenase (Plasmodium falciparum (isolate CDC / Honduras)) (UniProt Q27743). The test is described as follows: PfLDH activity inhibition – cell lysate, 3D7 strain, counter-screen for P. falciparum growth inhibition project (AID 2304).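 Also: 0% = vehicle and 100% = reference inhibitor.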 The conditions noted are these: P. falciparum 3D7 crude extract, LDH APAD/NBT absorbance; at 2 µM; active compounds read high. For orientation: Counterscreens check selectivity or assay interference.

The nature of test [4]: inhibition of 3D7 malaria parasite growth – strain 3D7 (AID 2306).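 Also: 0% = DMSO wells and 100% = chloroquine plus artemisinin control wells.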 The conditions noted are these: P. falciparum 3D7 erythrocytic growth, LDH absorbance, 72 h; at 2 µM; active compounds read high.
The target of test [5] is Calcium-dependent protein kinase 1 (Plasmodium falciparum (isolate 3D7)) (UniProt P62344). The test is described as follows: PfCDPK1 kinase inhibitors, biochemical, TCAMS library (AID 1159585; cut-off not given, nearly all actives have IC50 up to about 0.98 µM;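 also: inhibitors leave more ATP so luminescence rises with inhibition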). The note with it: recombinant PfCDPK1, Kinase-Glo ATP depletion luminescence.
Chain of Calcium-dependent protein kinase 1 (Plasmodium falciparum (isolate 3D7)) (P62344 whole entry, looked up): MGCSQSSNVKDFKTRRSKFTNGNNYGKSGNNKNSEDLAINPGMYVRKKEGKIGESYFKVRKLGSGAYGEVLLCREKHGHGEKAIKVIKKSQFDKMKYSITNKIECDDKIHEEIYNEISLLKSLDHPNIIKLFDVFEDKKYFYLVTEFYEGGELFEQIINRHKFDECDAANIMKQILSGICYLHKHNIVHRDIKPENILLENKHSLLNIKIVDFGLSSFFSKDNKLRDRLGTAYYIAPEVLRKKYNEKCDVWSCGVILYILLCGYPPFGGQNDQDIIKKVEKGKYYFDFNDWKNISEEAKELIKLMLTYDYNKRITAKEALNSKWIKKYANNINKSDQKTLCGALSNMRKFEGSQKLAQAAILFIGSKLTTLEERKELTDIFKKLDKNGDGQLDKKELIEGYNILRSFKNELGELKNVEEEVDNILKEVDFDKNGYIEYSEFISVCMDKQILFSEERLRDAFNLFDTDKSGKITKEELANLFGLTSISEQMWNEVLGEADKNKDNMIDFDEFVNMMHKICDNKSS
The target in test [6] is Plasmodium falciparum protein kinase 6 (PK6, PF3D7_1337100) (UniProt Q8IDW1). The test is described as follows: PfPK6 kinase inhibitors, biochemical, TCAMS library (AID 1159586). The note with it: recombinant PfPK6, Kinase-Glo ATP depletion luminescence. A general note: Kinase-Glo reads ATP consumption through a luciferase reaction.
Chain of Plasmodium falciparum protein kinase 6 (PK6, PF3D7_1337100) (Q8IDW1 1-305): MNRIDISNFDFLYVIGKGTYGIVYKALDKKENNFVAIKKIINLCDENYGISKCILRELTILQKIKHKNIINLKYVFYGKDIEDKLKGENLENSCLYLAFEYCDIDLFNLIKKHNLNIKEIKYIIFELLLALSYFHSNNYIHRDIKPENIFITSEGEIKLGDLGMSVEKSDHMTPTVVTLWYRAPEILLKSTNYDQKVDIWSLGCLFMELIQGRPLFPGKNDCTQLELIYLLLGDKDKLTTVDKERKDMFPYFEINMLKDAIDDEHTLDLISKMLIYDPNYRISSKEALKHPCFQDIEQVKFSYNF
Test [7] deals with Protein kinase 7 (PK7), Plasmodium falciparum 3D7 (PF3D7_0213400) (UniProt Q7YTF7). Nature of the test: inhibition of Plasmodium PK7 catalytic activity – biochemical, TCAMS antimalarial set, Kinase-Glo luminescence (AID 1159587). The note with it: recombinant PfPK7, Kinase-Glo ATP depletion luminescence.
Chain of Protein kinase 7 (PK7), Plasmodium falciparum 3D7 (PF3D7_0213400) (Q7YTF7 1-343): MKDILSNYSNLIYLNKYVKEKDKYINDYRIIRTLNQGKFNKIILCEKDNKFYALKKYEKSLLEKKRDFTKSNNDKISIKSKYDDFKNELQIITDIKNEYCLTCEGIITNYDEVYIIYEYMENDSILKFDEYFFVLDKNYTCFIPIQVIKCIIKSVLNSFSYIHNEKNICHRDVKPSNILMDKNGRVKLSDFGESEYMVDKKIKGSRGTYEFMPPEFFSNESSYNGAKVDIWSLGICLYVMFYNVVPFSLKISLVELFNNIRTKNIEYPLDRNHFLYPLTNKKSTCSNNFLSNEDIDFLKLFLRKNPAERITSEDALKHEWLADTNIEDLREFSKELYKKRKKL
Test [8] deals with Calcium-dependent protein kinase 4 (Plasmodium falciparum (isolate 3D7)) (UniProt Q8IBS5). The test is described as follows: PfCDPK4 kinase inhibitors, biochemical, TCAMS library (AID 1159588; cut-off not given, nearly all actives have IC50 up to about 0.91 µM). The note with it: recombinant PfCDPK4, Kinase-Glo ATP depletion luminescence.
Chain of Calcium-dependent protein kinase 4 (Plasmodium falciparum (isolate 3D7)) (Q8IBS5 whole entry, looked up): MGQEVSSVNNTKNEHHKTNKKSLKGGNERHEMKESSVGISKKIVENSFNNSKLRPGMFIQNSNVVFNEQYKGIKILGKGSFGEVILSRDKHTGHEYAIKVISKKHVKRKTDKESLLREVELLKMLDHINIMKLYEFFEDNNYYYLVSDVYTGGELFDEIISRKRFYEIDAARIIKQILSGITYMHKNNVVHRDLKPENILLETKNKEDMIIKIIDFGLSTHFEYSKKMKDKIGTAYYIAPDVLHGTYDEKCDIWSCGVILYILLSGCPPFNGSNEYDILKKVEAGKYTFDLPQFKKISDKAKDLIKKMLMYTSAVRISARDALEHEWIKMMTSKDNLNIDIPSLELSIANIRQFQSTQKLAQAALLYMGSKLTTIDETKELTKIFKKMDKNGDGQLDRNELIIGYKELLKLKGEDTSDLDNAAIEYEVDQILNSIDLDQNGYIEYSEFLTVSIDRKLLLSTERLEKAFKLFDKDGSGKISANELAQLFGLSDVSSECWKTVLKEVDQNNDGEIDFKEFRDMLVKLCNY

A number with no mark means an inactive call. For some assays here: Potency and affinity values are given separately. The source made the active and inactive calls. Unless noted, no rule for the calls is given here.

Chain of L-lactate dehydrogenase (Plasmodium falciparum (isolate CDC / Honduras)) (Q27743 whole entry, looked up): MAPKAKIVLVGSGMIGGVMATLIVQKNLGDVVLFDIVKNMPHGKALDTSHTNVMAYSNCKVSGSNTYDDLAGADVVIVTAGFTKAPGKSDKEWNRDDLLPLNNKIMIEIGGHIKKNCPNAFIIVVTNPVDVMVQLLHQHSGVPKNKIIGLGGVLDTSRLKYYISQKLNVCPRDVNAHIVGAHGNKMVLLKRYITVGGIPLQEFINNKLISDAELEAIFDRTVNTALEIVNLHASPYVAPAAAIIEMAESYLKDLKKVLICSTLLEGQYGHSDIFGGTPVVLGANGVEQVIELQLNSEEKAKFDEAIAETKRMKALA

What is called inhibition is the relative decrease from the control value, in per cent. For `COc1ccc([N+](=O)[O-])cc1N(Cc1ccccc1-c1ccccc1)S(=O)(=O)c1ccc(C(F)(F)F)cc1`, the growth inhibition in test [1] is 66% (active); in test [4], 96% (active). The inhibition in test [2] is 3%; in test [3] it was -2%. Further, the result in test [5], in test [6], in test [7] and in test [8] was inactive.
With `CCOC(=O)c1cn(CC)c2cc(O[C@H]3CCN(C(=O)OC(C)(C)C)C3)ccc2c1=O`, the values for the growth inhibition in test [1] and in test [4] were 75% (active) and 98% (active), respectively. Further, the inhibition in test [2] was 9%; in test [3], -1%. The result in test [5], in test [6], in test [7] and in test [8] was inactive.
Regarding `CCOc1ccc2c(c1)N(C(=O)C=Cc1ccccc1)C(C)(C)c1ssc(=S)c1-2`, the growth inhibition in test [1] was 77% (active); in test [4], 83% (active). In addition, the inhibition in test [2] was 3%; in test [3], -1%. In addition, the outcome in test [5], in test [6], in test [7] and in test [8] was inactive.
Consider `Cc1cccc2[nH]c(-c3ccc(-c4ccc(NC(=O)C(C)CN(C)C)cc4)s3)nc12` (configuration not stated), for which the results for the growth inhibition in test [1] and in test [4] were 98% (active) and 100% (active), respectively. For the same compound, the inhibition in test [2] was 23%; in test [3] it was 0%. The outcome in test [5], in test [6], in test [7] and in test [8] was inactive.
Consider `O=C(NC(c1ccccc1)c1ccccc1)C(c1cc2ccccc2o1)N1CCN(C(c2ccccc2)c2ccccc2)CC1` (configuration not stated), for which the growth inhibition in test [1] is 78% (active); in test [4] it was 95% (active). The inhibition in test [2] and in test [3] was -1% each time. Moreover, the outcome in test [5], in test [6], in test [7] and in test [8] was inactive.
Consider `Cc1cc(OCc2ccccc2)c(OCc2ccccc2)cc1C(O)CN(C)Cc1ccccc1` (configuration not stated), for which the values for the growth inhibition in test [1] and in test [4] were 87% (active) and 96% (active), respectively. The inhibition in test [2] was 14%; in test [3], -2%. Also, the result in test [5], in test [6], in test [7] and in test [8] was inactive.
As to `Cc1cccc2c3c([nH]c12)C1(CCN(Cc2ccccc2)CC1)NC(C(=O)NCc1ccccc1)C3` (configuration not stated), the results for the growth inhibition in test [1] and in test [4] were 8% and 81% (active), respectively. Besides, the inhibition in test [2] was -4%; in test [3], -2%. Moreover, the result in test [5], in test [6], in test [7] and in test [8] was inactive.
With `Cc1ccc(C(=O)Nc2cc(C(F)(F)F)cc(C(F)(F)F)c2)cc1[N+](=O)[O-]`, the growth inhibition in test [1] is 61% (active); in test [4], 101% (active). Besides, the values for the inhibition in test [2] and in test [3] were 17% and 1%, respectively. Also, the result in test [5], in test [6], in test [7] and in test [8] was inactive.
Take `O=C(/C=C/c1ccc(Cl)c(Cl)c1)N1CCCC(CCCN2CCC(c3c[nH]c4ccccc34)CC2)C1` (configuration not stated): the growth inhibition was 15% in test [1] and 89% (active) in test [4]. Also, the inhibition in test [2] is 30%; in test [3] it was -1%. Also, the outcome in test [5], in test [6], in test [7] and in test [8] was inactive.
Turning to `COc1ccc2nccc([C@@H](O)CN3CCC(NCc4ccc5c(c4)oc(=S)n5C)CC3)c2c1`, the growth inhibition in test [1] was 68% (active); in test [4] it was 100% (active). Besides, the inhibition in test [2] is 14%; in test [3] it was -6%. Further, the outcome in test [5], in test [6], in test [7] and in test [8] was inactive.
Turning to `COc1ccc(-c2cc(Nc3nc(-c4cccc(Cl)c4)nc4ccccc34)ccn2)cc1`, the results for the growth inhibition in test [1] and in test [4] were 17% and 100% (active), respectively. For the same compound, the inhibition was 3% in test [2] and -2% in test [3]. For the same compound, the outcome in test [5], in test [6], in test [7] and in test [8] was inactive.
On to `COc1ccc2ccccc2c1CON1C(N)=NC(N)=NC1(C)C`, for which the growth inhibition in test [1] was 5%; in test [4], 94% (active). Besides, the inhibition in test [2] was 25%; in test [3], -7%. Besides, the result in test [5], in test [6], in test [7] and in test [8] was inactive.
Take `COc1cc(C=CC(=O)N2CCN(Cc3cccc(C)c3)CC2)ccc1OCc1c(C)noc1C`: the growth inhibition is 95% (active) in test [1] and 86% (active) in test [4]. Moreover, the inhibition in test [2] is 8%; in test [3], -4%. For the same compound, the outcome in test [5], in test [6], in test [7] and in test [8] was inactive.
Consider `COc1ccc2nccc([C@@H](O)CN3CCC(NCc4nc5ccccc5s4)CC3)c2c1`, for which the growth inhibition in test [1] was 5%; in test [4], 93% (active). Also, the figures for the inhibition in test [2] and in test [3] were 8% and -3%, respectively. Besides, the outcome in test [5], in test [6], in test [7] and in test [8] was inactive.
As to `Cc1ccc(S(=O)(=O)N(C)c2ccccc2C(=O)Nc2ccccc2Oc2ccccc2)cc1`, the growth inhibition was 90% (active) in test [1] and 98% (active) in test [4]. Further, the values for the inhibition in test [2] and in test [3] were 5% and 3%, respectively. In addition, the result in test [5], in test [6], in test [7] and in test [8] was inactive.
Turning to `COc1ccc(CNC2CCN(C)CC2)cc1-c1ccc(S(=O)(=O)NCc2cccnc2)s1`, the growth inhibition in test [1] is 3%; in test [4] it was 100% (active). Besides, the inhibition is 10% in test [2] and -4% in test [3]. Further, the result in test [5], in test [6], in test [7] and in test [8] was inactive.
As to `CC1(C)[C@H]2CC[C@@H](CNc3nc(NCC(=O)Nc4ccc5ccccc5c4)nc(N4CCC(N5CCCC5)CC4)n3)[C@@H]1C2`, the growth inhibition in test [1] is 20%; in test [4], 93% (active). The inhibition in test [2] was 6%; in test [3], -5%. Further, the outcome in test [5], in test [6], in test [7] and in test [8] was inactive.
As for `O=[N+]([O-])c1ccccc1C=NNc1ccnc2cc(Cl)ccc12`, the growth inhibition in test [1] was 89% (active); in test [4], 101% (active). For the same compound, the inhibition is -5% in test [2] and 3% in test [3]. Further, the result in test [5], in test [6], in test [7] and in test [8] was inactive.
In the case of `O=S(=O)(/C=C/c1ccccc1)N(Cc1ccc(-c2ccc(CNCCc3ccccn3)cc2)cc1)CC1CCCCN1` (configuration not stated), the growth inhibition in test [1] was 97% (active); in test [4] it was 100% (active). The inhibition in test [2] is 46%; in test [3] it was -4%. The outcome in test [5], in test [6], in test [7] and in test [8] was inactive.

The record behind these values is PubChem BioAssay.
